This note sets out measurements from ChEMBL document CHEMBL1961873, “Compounds: GSK PKIS; Assays: Nanosyn kinase panel” (2012).

Several values for one entry are separate records, joined by “and”; a condition that tells them apart may be missing. Equal values may be shown once.

Chain of High affinity nerve growth factor receptor (Homo sapiens) (P04629 33-796 limits assumed): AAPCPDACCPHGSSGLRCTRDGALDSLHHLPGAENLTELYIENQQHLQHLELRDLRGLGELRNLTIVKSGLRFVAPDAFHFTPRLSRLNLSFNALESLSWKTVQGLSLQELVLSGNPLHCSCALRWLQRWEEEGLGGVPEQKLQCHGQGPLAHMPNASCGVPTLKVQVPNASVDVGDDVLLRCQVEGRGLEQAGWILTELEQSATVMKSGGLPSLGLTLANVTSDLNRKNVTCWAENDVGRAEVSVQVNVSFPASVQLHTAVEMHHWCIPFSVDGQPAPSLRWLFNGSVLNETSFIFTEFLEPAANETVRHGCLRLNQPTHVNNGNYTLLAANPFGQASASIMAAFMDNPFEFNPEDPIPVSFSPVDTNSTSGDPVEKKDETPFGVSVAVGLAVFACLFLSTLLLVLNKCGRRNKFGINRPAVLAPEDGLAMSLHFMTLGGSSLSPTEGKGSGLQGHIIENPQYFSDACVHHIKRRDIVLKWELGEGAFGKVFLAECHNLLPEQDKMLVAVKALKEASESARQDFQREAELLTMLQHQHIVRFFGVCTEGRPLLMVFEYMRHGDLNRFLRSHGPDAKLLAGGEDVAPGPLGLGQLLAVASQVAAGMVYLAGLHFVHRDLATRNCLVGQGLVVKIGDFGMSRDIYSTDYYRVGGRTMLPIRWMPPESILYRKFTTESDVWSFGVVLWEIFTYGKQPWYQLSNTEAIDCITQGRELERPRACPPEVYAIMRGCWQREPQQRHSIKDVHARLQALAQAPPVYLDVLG
Chain of BDNF/NT-3 growth factors receptor (Homo sapiens) (Q16620 32-822 limits assumed): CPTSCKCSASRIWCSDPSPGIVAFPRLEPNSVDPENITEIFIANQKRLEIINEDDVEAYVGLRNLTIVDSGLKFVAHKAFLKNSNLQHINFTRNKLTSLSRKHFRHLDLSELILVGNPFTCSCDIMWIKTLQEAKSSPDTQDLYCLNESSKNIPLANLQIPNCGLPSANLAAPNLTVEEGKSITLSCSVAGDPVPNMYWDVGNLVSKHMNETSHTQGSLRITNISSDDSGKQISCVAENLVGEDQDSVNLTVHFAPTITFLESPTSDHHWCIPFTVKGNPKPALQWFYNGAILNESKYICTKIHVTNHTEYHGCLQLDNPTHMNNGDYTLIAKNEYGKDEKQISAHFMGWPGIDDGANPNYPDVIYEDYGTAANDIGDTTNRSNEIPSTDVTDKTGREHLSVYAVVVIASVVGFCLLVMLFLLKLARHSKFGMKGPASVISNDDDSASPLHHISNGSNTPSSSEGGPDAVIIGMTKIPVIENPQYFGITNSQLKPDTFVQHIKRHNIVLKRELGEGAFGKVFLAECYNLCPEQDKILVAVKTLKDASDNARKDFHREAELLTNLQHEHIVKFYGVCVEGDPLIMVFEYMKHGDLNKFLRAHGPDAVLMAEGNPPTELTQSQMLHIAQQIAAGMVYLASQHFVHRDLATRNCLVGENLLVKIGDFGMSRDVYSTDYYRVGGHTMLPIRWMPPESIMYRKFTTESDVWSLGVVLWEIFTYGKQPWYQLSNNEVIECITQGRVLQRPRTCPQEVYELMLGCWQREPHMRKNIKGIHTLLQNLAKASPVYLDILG

One experiment has as its target High affinity nerve growth factor receptor (Homo sapiens) (UniProt P04629). The conditions noted are these: at 1 µM.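 Further: each value is the mean percent inhibition of TRKA.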
On to `NS(=O)(=O)c1ccc(N/N=C2\C(=O)Nc3cccc(CCc4ccncc4)c32)cc1`, for which the inhibition worked out at 19.1%.

Regarding `COC(=O)Nc1nc2ccc(Oc3ccc(NC(=O)Nc4cc(C(F)(F)F)ccc4F)cc3)cc2s1`, the inhibition was 81.5%.

For `CCn1c(-c2nonc2N)nc2cncc(C(=O)NCCNC)c21`, the inhibition turned out to be 3.09%.

As for `Cc1cc(O)cc(C)c1/C=C/c1cncc(C(=O)OC(C)(C)C)c1`, the inhibition was 2.95%.

On to `CS(=O)(=O)CCNCc1ccc(-c2ccc3ncnc(Nc4ccc(OCc5cccc(C(F)(F)F)c5)cc4)c3c2)o1`, for which the inhibition stood at 7.21%.

As to `COC(=O)Nc1nc2cc(Oc3ccc(NC(=O)Nc4ccccc4)cc3)ccc2[nH]1`, the inhibition is 0.28%.

Turning to `O=C1Nc2ccccc2/C1=C1\CCc2cc(O)ccc21`, the inhibition came to 70.6%.

In the case of `CC1(C)CC(n2cnc(-c3ccc(F)cc3)c2-c2ccnc(N)n2)CC(C)(C)N1`, the inhibition came to 0.77%.

Turning to `COc1ccc(-c2nn3ncccc3c2-c2ccnc(Nc3ccc(F)c(F)c3)n2)cc1`, the inhibition turned out to be 3.36%.

Regarding `CCS(=O)(=O)c1ccc(OC)c(Nc2ncc(-c3cccc(C(C)=O)c3)o2)c1`, the inhibition worked out at 9.16%.

With `COc1cc(Nc2ncc(-c3ccccc3)o2)cc(OC)c1`, the inhibition turned out to be 19.7%.

As for `c1cnn2ncc(-c3ccnc(NCCCN4CCOCC4)n3)c2c1`, the inhibition is 1.75%.

On to `Cc1c2ccc(N(C)c3ccnc(Nc4cccc(S(N)(=O)=O)c4)n3)cc2nn1C`, for which the inhibition turned out to be 7.91%.

As to `CS(=O)(=O)Nc1ccc(-c2cc(-c3ccccc3)cc(C(N)=O)c2N)cc1`, the inhibition came out at 3.74%.

Consider `O=C(O[C@H]1CN[C@H](C#Cc2cc3ncnc(Nc4ccc5c(cnn5Cc5ccccc5)c4)c3s2)C1)N1CCOCC1`, for which the inhibition amounted to 2.5%.

As for `Nc1nonc1-c1nc2cnccc2n1C1CC1`, the inhibition is 0.83% and 3.35%.

With `CS(=O)(=O)CCNCc1ccc(-c2ccc3ncnc(Nc4ccc(OCc5ccccc5)cc4)c3c2)o1`, the inhibition is 2.55%.

`NS(=O)(=O)c1ccc(N/N=C2\C(=O)Nc3ccc(C(=O)NCc4ccncc4)cc32)cc1`: the inhibition was 33.7%.

With `COc1cc(N2CCN(C(C)C)CC2)ccc1Nc1nc(Nc2cccc(F)c2C(=O)O)c2cc[nH]c2n1`, the inhibition is 0.85%.

Turning to `CC1=C(C(=O)Nc2ccc3[nH]nc(C)c3c2)C(c2ccc(C(F)(F)F)cc2)CC(=O)N1` (configuration not stated), the inhibition stood at 3.25%.

In the case of `O=C(O[C@H]1CN[C@H](C#Cc2cc3ncnc(Nc4ccc(OCc5cccc(F)c5)c(Cl)c4)c3s2)C1)N1CCOCC1`, the inhibition was 0.52%.

With `COc1cccc(Nc2nccc(-c3cnn4ncccc34)n2)c1`, the inhibition stood at 17.4%.

Consider `CNC(=O)c1sc(-n2cnc3cc(OC)c(OC)cc32)cc1OCc1ccccc1C(F)(F)F`, for which the inhibition came to 4.9%.

`COc1cc2c(cc1Nc1nc(Nc3cccc(F)c3C(N)=O)c3cc[nH]c3n1)N(C(=O)CN1CCN(C(C)C)CC1)CC2`: the inhibition was 0.01%.

In the case of `Fc1ccc(Nc2nccc(-c3c(-c4ccc(C(F)(F)F)cc4)nn4ncccc34)n2)cc1F`, the inhibition worked out at 1.59%.

Regarding `Cn1c(-c2nonc2N)nc2cnccc21`, the inhibition amounted to 0.76%.

With `CS(=O)(=O)Nc1ccc(-c2ccc3c(NC(=O)C4CC4)n[nH]c3c2)cc1`, the inhibition came out at 3.27%.

Consider `COc1cccc(-n2ncc3c(N/N=C/c4ccc(C(=O)NCCN(C)C)cc4)ncnc32)c1`, for which the inhibition stood at 12.1%.

As for `COc1cc(N2CCN(C(C)C)CC2)ccc1Nc1nc(Nc2cccc3ncccc23)c2cc[nH]c2n1`, the inhibition was 1.49%.

Take `CCCNc1cccc(-n2ncc3c(N/N=C/c4ccncc4)ncnc32)c1`: the inhibition is 7.34%.

For the molecule `NC(=O)c1ccc2c(-c3ccnc(NCCCO)n3)c(-c3ccc(F)cc3)nn2c1`, the inhibition is 2.24%.

A further experiment concerns the target BDNF/NT-3 growth factors receptor (Homo sapiens) (UniProt Q16620). The settings on record: at 0.1 µM.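 Further: each value is a mean percent inhibition of TrkB kinase.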
In the case of `NS(=O)(=O)c1ccc(N/N=C2\C(=O)Nc3cccc(CCc4ccncc4)c32)cc1`, the inhibition is 17%.

`COC(=O)Nc1nc2ccc(Oc3ccc(NC(=O)Nc4cc(C(F)(F)F)ccc4F)cc3)cc2s1`: the inhibition was determined as 24.9%.

With `CCn1c(-c2nonc2N)nc2cncc(C(=O)NCCNC)c21`, the inhibition came out at 3.03%.

For `Cc1cc(O)cc(C)c1/C=C/c1cncc(C(=O)OC(C)(C)C)c1`, the inhibition came to 2.88%.

Take `CS(=O)(=O)CCNCc1ccc(-c2ccc3ncnc(Nc4ccc(OCc5cccc(C(F)(F)F)c5)cc4)c3c2)o1`: the inhibition came to 4.9%.

For the molecule `COC(=O)Nc1nc2cc(Oc3ccc(NC(=O)Nc4ccccc4)cc3)ccc2[nH]1`, the inhibition came to 1.72%.

Take `O=C1Nc2ccccc2/C1=C1\CCc2cc(O)ccc21`: the inhibition worked out at 28.6%.

`CC1(C)CC(n2cnc(-c3ccc(F)cc3)c2-c2ccnc(N)n2)CC(C)(C)N1`: the inhibition is 1.16%.

Turning to `COc1ccc(-c2nn3ncccc3c2-c2ccnc(Nc3ccc(F)c(F)c3)n2)cc1`, the inhibition came to 2.76%.

As to `CCS(=O)(=O)c1ccc(OC)c(Nc2ncc(-c3cccc(C(C)=O)c3)o2)c1`, the inhibition was determined as 4.28%.

With `COc1cc(Nc2ncc(-c3ccccc3)o2)cc(OC)c1`, the inhibition is 8.32%.

`c1cnn2ncc(-c3ccnc(NCCCN4CCOCC4)n3)c2c1`: the inhibition is 3.17%.

Turning to `Cc1c2ccc(N(C)c3ccnc(Nc4cccc(S(N)(=O)=O)c4)n3)cc2nn1C`, the inhibition was 4.05%.

For the molecule `CS(=O)(=O)Nc1ccc(-c2cc(-c3ccccc3)cc(C(N)=O)c2N)cc1`, the inhibition turned out to be 1.96%.

As to `O=C(O[C@H]1CN[C@H](C#Cc2cc3ncnc(Nc4ccc5c(cnn5Cc5ccccc5)c4)c3s2)C1)N1CCOCC1`, the inhibition is -1.64%.

Consider `Nc1nonc1-c1nc2cnccc2n1C1CC1`, for which the inhibition is 1.21% and 3.09%.

Regarding `CS(=O)(=O)CCNCc1ccc(-c2ccc3ncnc(Nc4ccc(OCc5ccccc5)cc4)c3c2)o1`, the inhibition worked out at 2.66%.

As to `NS(=O)(=O)c1ccc(N/N=C2\C(=O)Nc3ccc(C(=O)NCc4ccncc4)cc32)cc1`, the inhibition stood at 13%.

As for `COc1cc(N2CCN(C(C)C)CC2)ccc1Nc1nc(Nc2cccc(F)c2C(=O)O)c2cc[nH]c2n1`, the inhibition was 3.78%.

For `CC1=C(C(=O)Nc2ccc3[nH]nc(C)c3c2)C(c2ccc(C(F)(F)F)cc2)CC(=O)N1` (configuration not stated), the inhibition was determined as 1%.

Take `O=C(O[C@H]1CN[C@H](C#Cc2cc3ncnc(Nc4ccc(OCc5cccc(F)c5)c(Cl)c4)c3s2)C1)N1CCOCC1`: the inhibition was determined as 3.03%.

As for `COc1cccc(Nc2nccc(-c3cnn4ncccc34)n2)c1`, the inhibition was 6.68%.

For the molecule `CNC(=O)c1sc(-n2cnc3cc(OC)c(OC)cc32)cc1OCc1ccccc1C(F)(F)F`, the inhibition came to 1.8%.

In the case of `COc1cc2c(cc1Nc1nc(Nc3cccc(F)c3C(N)=O)c3cc[nH]c3n1)N(C(=O)CN1CCN(C(C)C)CC1)CC2`, the inhibition is -0.13%.

Take `Fc1ccc(Nc2nccc(-c3c(-c4ccc(C(F)(F)F)cc4)nn4ncccc34)n2)cc1F`: the inhibition is 2.27%.

In the case of `Cn1c(-c2nonc2N)nc2cnccc21`, the inhibition came out at 1.23%.

As for `CS(=O)(=O)Nc1ccc(-c2ccc3c(NC(=O)C4CC4)n[nH]c3c2)cc1`, the inhibition was found to be 2.22%.

With `COc1cccc(-n2ncc3c(N/N=C/c4ccc(C(=O)NCCN(C)C)cc4)ncnc32)c1`, the inhibition was 5.53%.

Turning to `COc1cc(N2CCN(C(C)C)CC2)ccc1Nc1nc(Nc2cccc3ncccc23)c2cc[nH]c2n1`, the inhibition was 0.73%.

As for `CCCNc1cccc(-n2ncc3c(N/N=C/c4ccncc4)ncnc32)c1`, the inhibition worked out at 5.18%.

Take `NC(=O)c1ccc2c(-c3ccnc(NCCCO)n3)c(-c3ccc(F)cc3)nn2c1`: the inhibition stood at 3.11%.
